Screening results deposited in PubChem by several laboratories.
TWEAK-Fn14 inh – inhibitors of TWEAK-Fn14 signaling, primary screen, luciferase reporter cells, uHTS | hit rate 2% among 360,000 | inhibition, % at 10 µM | TWEAK-stimulated Fn14 reporter cells, luciferase luminescence, 8 h | AID 1159606, 2016; in the data active means inhibition above about 50%
PAX8 reporter – inhibitors of PAX8-driven TPO luciferase reporter, primary screen, RMG-I cells, single concentration | SteadyGlo, 24 h | inhibition, % at 12.6 µM | hit rate 1.2% among 360,000 | AID 652154, 2013;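 active means mean replicate inhibition at least 60% with every replicate also reaching 60%; inconclusive means only one of the two criteria is met; inactive means mean below 60% and not all replicates reaching 60%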;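 further: luciferase light reporting Pax8 driven TPO promoter activity; plate controls were median of neutral control wells for no effect and mitoxantrone controls for full effect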
EWS-Fli block – EWS/Fli-driven NR0B1 reporter inhibitors, primary screen, A673 cells, NR0B1 luciferase, luminescence, MLPCN library | viability-normalised | hit rate 0.67% among 350,000 | inhibition, % at 12.6 µM;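 active means mean inhibition of at least 50% after viability correction, with every replicate also passing that limit; inconclusive means mean reaches 50% but only one of two replicates passes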;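 further: firefly luciferase signal divided by Alamar Blue viability fluorescence both relative to DMSO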
TROY signal inh – inhibitors of TROY-driven NF-kB signaling, primary screen, Q293 LMP1-TROYcd cells, NF-kB luciferase, uHTS. Q293 LMP1-TROYcd NF-kB luciferase reporter, 4 h. inhibition, % at 10 µM. hit rate 0.98% among 360,000. AID 1347056, 2019;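 active means compounds whose plate-normalised and pattern-corrected inhibition of the luciferase reporter signal at the single screening dose is 50% or more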
LGR2 antag – inhibitors of bursicon-induced LGR2 CRE-luciferase signal, primary screen, cell-based, HEK293, CRE-luciferase reporter, bursicon stimulation. bursicon-stimulated, 4 h. inhibition, % at 9.99 µM. AID 720647, 2013. hit rate 0.35% among 380,000;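 active means drop in luminescence signal, shown as inhibition above about 50% in the replicate tests, limit read from the data, passing the limit was not always enough; inconclusive means probably only some replicates passing the limit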;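 further: agonist challenge used bursicon conditioned medium at about half maximal strength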
EBV LMP1 NFkB – EBV LMP1-driven NF-kappaB luciferase reporter inhibitors, primary screen, cell-based, luminescence, single point. LMP1-induced NF-kappaB luciferase reporter cells. inhibition, % at 12.5 µM. hit rate 0.69% among 350,000. AID 504558, 2011; in the data active means inhibition above about 41%; inconclusive means no clear call, values can overlap the other calls;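 further: 0% = neutral control wells and 100% = reference inhibitor control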
Active calls of the source: *; ! = not active in a repeat. A selection: hits, their analogues and other compounds. The true share with any hit is near 3.2%.

`C[C@H]1CCCCO[C@@H](CN(C)Cc2ccc(C(F)(F)F)cc2)[C@@H](C)CN([C@@H](C)CO)C(=O)c2cc(NS(=O)(=O)c3ccccc3)ccc2O1` gave PAX8 reporter 87*, EWS-Fli block -19 and LGR2 antag -10.
`COCC(=O)Nc1ccc2c(c1)[C@@H]1C[C@@H](CC(=O)NCCN3CCCCC3)O[C@@H](CO)[C@@H]1O2` gave PAX8 reporter 5, EWS-Fli block 4 and LGR2 antag -10.
Screening N#C/C(=N\Nc1ccc(Cl)cc1)C(N)=S returned TWEAK-Fn14 inh 60*, PAX8 reporter 47, EWS-Fli block -18, TROY signal inh 64*, LGR2 antag 50 and EBV LMP1 NFkB 30.
Screening O=C(Nc1ccc(F)cc1)N1CCCCN2[C@@H](CO)[C@@H](c3ccc(C#Cc4ccccc4)cc3)[C@@H]2C1 returned PAX8 reporter 77*, EWS-Fli block 63* and LGR2 antag -6.
For CCCOc1ccc(/C=N/NC(=O)CSCc2ccc([N+](=O)[O-])cc2)cc1OCC the results were TWEAK-Fn14 inh -29, PAX8 reporter 83*, EWS-Fli block -9, TROY signal inh 5, LGR2 antag -7 and EBV LMP1 NFkB -6.
Screening CCn1c(O)c(N=Nc2ccc3ccccc3n2)c2ccccc21 returned TWEAK-Fn14 inh 0, PAX8 reporter -216, EWS-Fli block -121, TROY signal inh -15, LGR2 antag -64 and EBV LMP1 NFkB -38.
`COc1ccc(S(=O)(=O)Nc2cccc3c2O[C@H](CN(C)S(=O)(=O)c2cn(C)cn2)[C@H](C)CN([C@H](C)CO)C3=O)cc1` gave EWS-Fli block 3 and LGR2 antag 6.
For COc1cc2c(c(OC)c1OC)-c1ccc(SC)c(=O)cc1C(NC=O)CC2 (configuration not stated) the results were TWEAK-Fn14 inh 57*, PAX8 reporter 100*, EWS-Fli block 62*, TROY signal inh 29, LGR2 antag 20 and EBV LMP1 NFkB 3.
`Cc1ccc(OCc2nnc(SCC(=O)Nc3sc(C)c(C)c3C#N)n2C)cc1` gave TWEAK-Fn14 inh 52*, PAX8 reporter 27, TROY signal inh -16 and EBV LMP1 NFkB -15.
For Cc1ccc(S(=O)(=O)Nc2ccc3c(c2)C(=O)N(C)[C@H]2CC[C@@H](CC(=O)O)O[C@H]2CO3)cc1 the results were PAX8 reporter 0, EWS-Fli block -6 and LGR2 antag 0.
Screening Cc1ccc(Nc2nc(-c3c(C)nc4ccccn34)cs2)cc1 returned TWEAK-Fn14 inh 95*, TROY signal inh 59*, LGR2 antag 13 and EBV LMP1 NFkB -2.
O=C(N[C@@H]1C=C[C@@H](CC(=O)N2CCCCC2)O[C@@H]1CO)c1cccc(F)c1 was read as PAX8 reporter 13, EWS-Fli block 2 and LGR2 antag -9.
`COC(=O)C1=C(C)NC(=O)NC1c1ccc(N2CCC(c3ccccc3)=N2)cc1` (configuration not stated) gave TWEAK-Fn14 inh 41, PAX8 reporter -10, EWS-Fli block 9, TROY signal inh 52*, LGR2 antag 2 and EBV LMP1 NFkB -4.
`Cc1ccc(N/C=C/C(=O)c2cccs2)cc1C` gave TWEAK-Fn14 inh 46, PAX8 reporter -2, EWS-Fli block 40, TROY signal inh 45, LGR2 antag 63* and EBV LMP1 NFkB -2.
`COc1ccc(/C=C2\CCc3ccccc3C2=O)cc1OC` gave TWEAK-Fn14 inh 14, TROY signal inh -45, LGR2 antag -29 and EBV LMP1 NFkB 8.
Screening CCCCn1c(N)c(N(CCC(C)C)C(=O)COC(=O)c2ccc([N+](=O)[O-])s2)c(=O)[nH]c1=O returned TWEAK-Fn14 inh 9, PAX8 reporter 91*, EWS-Fli block 6, TROY signal inh -2, LGR2 antag 5 and EBV LMP1 NFkB -22.
Screening O=C(NCCNC(=O)c1cc(OCC(F)(F)F)ccc1OCC(F)(F)F)Nc1cccc(C(F)(F)F)c1 returned TWEAK-Fn14 inh 5, TROY signal inh 24 and EBV LMP1 NFkB -5.
Screening COc1ccc2c3c([nH]c2c1)[C@@H](CO)N(Cc1ccccc1)CC31CCN(S(=O)(=O)c2ccc(C)cc2)CC1 returned EWS-Fli block 12 and LGR2 antag 4.
Cc1ccc(-c2ccc(C3[C@@H]4CN(C(=O)Nc5ccc(C(F)(F)F)cc5)C[C@H]3N4)cc2)cc1 (some centres not stated) was read as PAX8 reporter 91*!, EWS-Fli block -11 and LGR2 antag 35.
For Oc1ccccc1/C=N/Nc1nccnc1Cl the results were TWEAK-Fn14 inh -38, PAX8 reporter 5, TROY signal inh -17 and EBV LMP1 NFkB 58*.
Screening COc1ccc(S(=O)(=O)N(C)C[C@H]2Oc3ccc(NC(=O)Nc4c(C)noc4C)cc3CC(=O)N([C@H](C)CO)C[C@H]2C)cc1 returned EWS-Fli block 2 and LGR2 antag -8.
CCOC(=O)CN(C(=O)CSc1nnc2c(n1)[nH]c1ccc(OC)cc12)c1ccc(F)cc1 was read as TWEAK-Fn14 inh 66*, TROY signal inh 74* and EBV LMP1 NFkB 4.
Nc1cccc2c1C(=O)N(C(=O)c1ccco1)C2=O was read as TWEAK-Fn14 inh -13, PAX8 reporter 10, EWS-Fli block -3, TROY signal inh -23, LGR2 antag 17 and EBV LMP1 NFkB 7.
For CC(C)(C)C1CCc2c(sc(NC(=O)C3CC=CCC3C(=O)O)c2C#N)C1 (configuration not stated) the results were TWEAK-Fn14 inh 27, PAX8 reporter 0, TROY signal inh 56*, LGR2 antag 7 and EBV LMP1 NFkB -5.
Screening CN(C)CC(=O)N1CC2(C1)[C@@H](c1ccccc1)[C@@H](CO)N2C(=O)C1CCCCC1 returned EWS-Fli block 5 and LGR2 antag -7.
CC(C)NC(=O)N1CC2(C1)[C@@H](c1ccccc1)[C@@H](CO)N2C(=O)C1CCCC1 was read as PAX8 reporter -4, EWS-Fli block 8 and LGR2 antag -10.
`C/C=C/c1ccc([C@@H]2[C@@H](CO)N(C(=O)c3cnccn3)C23CN(C(=O)CC)C3)cc1` gave EWS-Fli block 2 and LGR2 antag 7.
`C[C@@H]1CN([C@@H](C)CO)C(=O)Cc2cc(NC(=O)CCN3CCOCC3)ccc2O[C@H]1CN(C)S(=O)(=O)c1cccs1` gave PAX8 reporter -16, EWS-Fli block 3 and LGR2 antag 17.
Screening COc1ccc(CCNC(=O)CSC(=O)c2ccccc2)cc1OC returned TWEAK-Fn14 inh -20, PAX8 reporter 12, EWS-Fli block -6, TROY signal inh -6, LGR2 antag -3 and EBV LMP1 NFkB 43*.
